High-throughput results: PubChem, National Center for Advancing Translational Sciences (NCATS)
GLS inhibitor – qHTS for Inhibitors of Glutaminase (GLS); GLS enzymatic activity, qHTS titration; Potency, µM (highest dose often 45.5 µM), for the others: top-dose activity change, negative = inhibition, most hits filed as inhibitors; 0.21% of 410,000 active; AID 624170, 2012; also: % is scaled to controls: 0 for no effect and ±100 for the full control effect
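Compounds were pin-transferred onto hKGA, after which L-glutamine (1 mM solution) and a detection mix of glutamate oxidase, HRP and Amplex Red were added. Initial and 30 min RT fluorescence reads were collected.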
POLI inh – qHTS for Inhibitors of Polymerase Iota; Potency, µM (titrated, usually from 115 µM), inactives show at the highest dose activity, negative = inhibition, actives largely listed as inhibitors; Pol iota fluorescent replication assay, 10 min; 1% of 390,000 active
Target sequence (Q9UNA4 whole entry, looked up): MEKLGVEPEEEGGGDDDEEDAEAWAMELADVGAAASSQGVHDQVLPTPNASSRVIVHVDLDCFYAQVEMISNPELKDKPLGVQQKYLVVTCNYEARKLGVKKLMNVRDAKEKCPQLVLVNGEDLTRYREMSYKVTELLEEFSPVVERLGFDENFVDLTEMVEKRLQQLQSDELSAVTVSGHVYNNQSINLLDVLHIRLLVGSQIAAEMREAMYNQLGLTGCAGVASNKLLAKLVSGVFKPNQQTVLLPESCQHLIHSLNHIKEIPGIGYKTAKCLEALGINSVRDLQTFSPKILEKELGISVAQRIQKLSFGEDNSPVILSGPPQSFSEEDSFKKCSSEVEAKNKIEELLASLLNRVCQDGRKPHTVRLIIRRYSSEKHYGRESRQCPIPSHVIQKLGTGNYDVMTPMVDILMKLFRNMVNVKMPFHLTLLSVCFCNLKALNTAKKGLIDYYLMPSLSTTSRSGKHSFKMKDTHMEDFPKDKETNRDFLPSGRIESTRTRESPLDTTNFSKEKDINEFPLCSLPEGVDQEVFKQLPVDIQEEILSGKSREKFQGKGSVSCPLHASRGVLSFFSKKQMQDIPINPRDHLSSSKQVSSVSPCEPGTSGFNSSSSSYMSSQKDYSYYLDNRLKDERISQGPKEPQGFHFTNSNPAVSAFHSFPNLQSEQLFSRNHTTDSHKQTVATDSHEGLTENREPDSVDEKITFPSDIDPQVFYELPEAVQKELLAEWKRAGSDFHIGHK
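Fluorescent replication assay read twice, at 0 min and 10 min after adding 50 nM (final) substrate. Enzyme (10 nM) and compounds were first incubated 15 min at room temperature; enzyme-free buffer wells were negative controls.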
POLB inh – qHTS Assay for Inhibitors of DNA Polymerase Beta. P06746. 1.3% of 340,000 active. Pol beta primer extension/strand displacement, fluorescence kinetic. Potency, µM (titrated, usually from 114 µM), inactives show at the top dose activity change, negative = inhibition, actives largely listed as inhibitors; also: % is scaled to controls: 0 for no effect and ±100 for the full control effect
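Preincubation: enzyme (10 nM) with compound, 15 min, RT. Reaction: substrate added to 50 nM final. Reads: 0 and 10 min. Analysis: normalized, Hill fit.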
Pol eta inh-1 – qHTS for Inhibitors of Polymerase Eta; recombinant Pol eta, fluorescent DNA replication assay; 1.2% of 390,000 active; AID 588591, 2011; Potency, µM (titrated, usually from 114 µM), for inactives: at the highest dose activity change, negative = inhibition, hits mostly inhibitors; DNA polymerase eta (Homo sapiens), Q9Y253; also: % is scaled to controls: 0 for no effect and ±100 for the full control effect
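Pol eta at 10 nM preincubated with compounds 15 min at room temperature; reaction started with fluorescent substrate (50 nM final) and read kinetically at 0 and 10 min.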
Pol kappa inh-1 – qHTS for Inhibitors of Polymerase Kappa | 0.53% of 400,000 active | DNA polymerase kappa (Homo sapiens), Q9UBT6 | Potency, µM (highest dose often 107 µM), without a hit: at the highest dose activity, negative = inhibition, actives largely listed as inhibitors | purified Pol kappa, fluorescent DNA synthesis assay, 10 min; also: % is scaled to controls: 0 for no effect and ±100 for the full control effect
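10 nM Pol kappa was preincubated with compounds for 15 min at room temperature. Reaction started with 50 nM (final) substrate. Fluorescence read kinetically at 0 and 10 min.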
GCN5L2 inh – qHTS Assay for Inhibitors of GCN5L2; Histone acetyltransferase KAT2A (Homo sapiens), Q92830; GCN5L2 HAT assay, ThioGlo1 CoA-SH fluorescence; Potency, µM (doses to about 58.9 µM), for the others: at the top dose activity change, negative = inhibition, hits mostly inhibitors; 0.21% of 390,000 active; AID 504327, 2011; also: % is scaled to controls: 0 for no effect and ±100 for the full control effect
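GCN5L2 (20 nM) in 50mM HEPES pH 7.5, 0.1mM EDTA, 0.01% Tween-20 preincubated 15 min with compounds at room temperature. Reaction started with H3(1-25) 75uM, acetyl-CoA 70uM, ThioGlo1 50uM; CoA-thiol fluorescence (Ex340/Em540) read at 0 and 20 min.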
POLI cherry-pick – qHTS for Inhibitors of Polymerase Iota: Confirmatory Assay for Cherry-picked Compounds | AID 720496, 2013 | Potency, µM, actives largely listed as inhibitors | 77% of 1,500 active | Pol iota primer extension, TAMRA/BHQ fluorescence | shares compounds with Pol kappa inh-1
Pol kappa inh-2 – qHTS for Inhibitors of Polymerase Kappa: Confirmatory Assay for Cherry-picked Compounds; shares compounds with Pol eta inh-1; purified Pol-kappa, fluorescent strand-displacement substrate; Potency, µM, actives largely listed as inhibitors; 76% of 920 active
Pol eta inh-2 – qHTS for Inhibitors of Polymerase Eta: Confirmatory Assay for Cherry-picked Compounds; shares compounds with Pol eta inh-1; Pol eta primer extension, TAMRA/BHQ fluorescence, 10 min; Potency, µM, hits mostly inhibitors; 64% of 2,600 active; AID 720502, 2013
Starred values were filed as active, the others as inactive; [ ] = another dose, or the depositor's remark. Shown are actives, neighbours in structure and some others; about 2.4% of the full set was active somewhere. Calls follow the shape of the dose curve; as a rule, active = well fitted inhibition curve with a large enough effect; inconclusive = small, poorly fitted or top-dose-only effect, or another doubt; inactive = no such curve, though single readings can be large or run the other way. Potency is read from the fitted curve at half-maximal effect.

`O=C(COC(=O)c1ccc([N+](=O)[O-])o1)NC1CCS(=O)(=O)C1` (stereo not given) gave GLS inhibitor 5%, POLI inh 63µM*, POLB inh 0%, Pol eta inh-1 45µM*, Pol kappa inh-1 -16%, GCN5L2 inh -14%, POLI cherry-pick inconclusive and Pol eta inh-2 inconclusive.
For Cc1ccc2c(C)c(C(=O)Nc3ccc(S(N)(=O)=O)cc3)oc2c1C the results were GLS inhibitor 4%, POLI inh -19%, POLB inh 22%, Pol eta inh-1 -7%, Pol kappa inh-1 -2% and GCN5L2 inh 25%.
For O=C(Nc1ccc(S(=O)(=O)Nc2ncccn2)cc1)c1cccc(S(=O)(=O)N2CCCC2)c1 the results were GLS inhibitor 4%, POLI inh 24%, POLB inh inconclusive, Pol eta inh-1 -8%, Pol kappa inh-1 8% and GCN5L2 inh -8%.
`O=S(c1ccccc1)c1ccc2nnnn2n1` (stereo not given) gave Pol kappa inh-1 3%[60.1 µM] and GCN5L2 inh 1%.
O=C(C[n+]1cccc2cc(Cl)ccc21)c1ccc2c(c1)CCCC2 was read as POLI inh -2% and Pol kappa inh-1 -8%.
CCc1c(C)sc2nc3c(C(=O)N4CCOCC4)cc(C(=O)c4ccccc4O)cn3c(=O)c12 was read as GLS inhibitor -11%, POLI inh 51%, POLB inh 28%, Pol eta inh-1 -10%, Pol kappa inh-1 -6% and GCN5L2 inh -15%.
For Cc1cc(OCC(=O)Nc2ccc(N3CCN(C(=O)c4ccco4)CC3)cc2)cc(C)c1Cl the results were GLS inhibitor 3%, POLI inh inconclusive, POLB inh inconclusive, Pol eta inh-1 79µM*, Pol kappa inh-1 -3%, GCN5L2 inh inconclusive, POLI cherry-pick 53* and Pol eta inh-2 inconclusive.
`NC(=S)NN=Cc1ccc(-c2ccc(S(=O)(=O)Nc3ncccn3)cc2)o1` gave GLS inhibitor 23%, POLI inh inconclusive, Pol eta inh-1 3.2µM*, Pol kappa inh-1 20µM*, GCN5L2 inh inconclusive, POLI cherry-pick inconclusive, Pol kappa inh-2 inconclusive and Pol eta inh-2 9.5*.
Cc1nc2ccccn2c1C(=O)N/N=C/c1ccc([N+](=O)[O-])o1 was read as GLS inhibitor inconclusive, POLI inh 11µM*, POLB inh 32µM*, Pol eta inh-1 7.9µM*, Pol kappa inh-1 50µM*, GCN5L2 inh -19%, POLI cherry-pick 60* and Pol eta inh-2 34*.
COC(=O)c1ccc(COc2ccc(/C=N/Nc3cccc(C(=O)O)c3)cc2)cc1 was read as GLS inhibitor -14%, POLI inh 32µM*, POLB inh -30%, Pol eta inh-1 18µM*, Pol kappa inh-1 inconclusive, GCN5L2 inh -19%, POLI cherry-pick 60* and Pol eta inh-2 27*.
O=C(CSc1nc2ccsc2c(=O)n1CC1CCC(C(=O)O)CC1)c1ccc(F)cc1 (stereo not given) was read as GLS inhibitor 1%, POLI inh -21%, POLB inh 5%, Pol eta inh-1 inconclusive, Pol kappa inh-1 1% and GCN5L2 inh 1%.
CCc1nnc2c(Nc3cc(OC)c(Cl)cc3OC)nc3ccccc3n12 was read as GLS inhibitor -1%, POLI inh 19%, POLB inh 6%, Pol eta inh-1 -21%, Pol kappa inh-1 17% and GCN5L2 inh -2%.
Screening CC(C)(C)n1ncc2c(=O)n(Cc3ccccc3C(F)(F)F)cnc21 returned POLI inh 29% and Pol kappa inh-1 8%.
Screening Cn1c(SCC(=O)N/N=C/C=C\c2ccco2)nc2ccccc21 returned GLS inhibitor -8%, POLI inh 13µM*, POLB inh 45µM*, Pol eta inh-1 22µM*, Pol kappa inh-1 28µM*, GCN5L2 inh -6%, POLI cherry-pick inconclusive, Pol kappa inh-2 67* and Pol eta inh-2 67*.
Screening COC(=O)Cc1cc(=O)oc2cc(OC)ccc12 returned GLS inhibitor 7%, POLI inh 7%, POLB inh 15%, Pol eta inh-1 -11%, Pol kappa inh-1 -8% and GCN5L2 inh inconclusive.
Screening Cc1nn(-c2ccccc2)c(C)c1/C=N/NC(=O)c1cc(-c2ccc(Br)s2)[nH]n1 returned GLS inhibitor -5%, POLI inh inconclusive, POLB inh -12%, Pol eta inh-1 -9%, Pol kappa inh-1 6% and GCN5L2 inh 2%.
For CC(C)NC(=O)c1cnc2sc(N3CCCCCC3)nn2c1=O the results were GLS inhibitor 1%, POLI inh 46%, POLB inh 7%, Pol eta inh-1 -17%, Pol kappa inh-1 6% and GCN5L2 inh -21%.
